The list is not random: actives were taken first. Their share in the collection is about 12%.
PLK1 PBD block = PLK1 (human) polo-box domain binding inhibition. Plk1 PBD binding of FITC phosphopeptide, fluorescence polarization. Potency, µM, inactives show max response, negative = inhibition, usual class: inhibitors. 360,000 compounds, 2.8% hits. AID 720504; note: series mostly up to about 57 µM; nearly all actives have a fitted effect of over 65% in size
RORgamma inh = inhibitors of mouse ROR gamma transcriptional activity. P51450. 310,000 compounds, 5.4% hits. Potency, µM (doses to about 53.6 µM), for inactives: at the highest dose activity change, negative = inhibition, actives largely listed as inhibitors. Drosophila S2 Gal4-RORgamma UAS-luciferase reporter, 20 h. AID 2551; note: nearly all actives have a fitted effect of over 60% in size
Target sequence (P51450 whole entry, looked up, the tested form may be a part): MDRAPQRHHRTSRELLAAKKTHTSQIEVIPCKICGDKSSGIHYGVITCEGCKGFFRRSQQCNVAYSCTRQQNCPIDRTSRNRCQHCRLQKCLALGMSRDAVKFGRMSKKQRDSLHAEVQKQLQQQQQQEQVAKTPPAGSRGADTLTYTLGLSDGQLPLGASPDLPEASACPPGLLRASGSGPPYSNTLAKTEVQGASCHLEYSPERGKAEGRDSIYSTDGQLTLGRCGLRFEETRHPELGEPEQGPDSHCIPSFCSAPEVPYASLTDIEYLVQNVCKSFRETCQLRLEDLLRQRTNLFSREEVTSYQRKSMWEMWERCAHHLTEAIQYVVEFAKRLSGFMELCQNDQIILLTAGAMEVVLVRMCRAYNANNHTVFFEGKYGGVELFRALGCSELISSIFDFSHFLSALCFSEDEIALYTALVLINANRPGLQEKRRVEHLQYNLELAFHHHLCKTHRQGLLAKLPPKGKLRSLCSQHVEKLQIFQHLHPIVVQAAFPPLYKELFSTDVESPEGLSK
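Luminescence from a UAS-regulated Photinus luciferase reporter in stably transfected Drosophila Schneider cells is measured; decreased signal marks ROR gamma inhibition. Fusion expression is induced by 700 uM copper sulfate for 20 hr.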
Gal4-VP16 FLuc = counter-screen for ROR gamma inhibitors: Gal4-VP16 reporter; 310,000 compounds, 3.5% hits; Drosophila S2 Gal4-VP16 UAS-luciferase, luminescence, 20 h; AID 2546; Potency, µM (doses to about 53.6 µM), inactives show at the top dose activity, negative = inhibition, hits mostly inhibitors;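 note: Gal4-VP16 expression switched on by copper sulfate through the metallothionein promoter; nearly all actives have a fitted effect of over 50% in size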
ALDH1A1 inh = ALDH1A1 (human) enzyme inhibition | 220,000 compounds, 7.3% hits | Purified ALDH1A1, NADH fluorescence, propionaldehyde substrate | P00352 | Potency, µM (top dose mostly 75.3 µM), without a hit: top-dose activity, negative = inhibition, usual class: inhibitors; active = well fitted inhibition curve with a large enough effect, not every such curve was filed as active; inconclusive = small, poorly fitted or top-dose-only effect, or another doubt; inactive = no such curve, though single readings can be large or run the other way;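 note: plate controls were no enzyme wells and a reference inhibitor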
Sfp PPTase inh = blocks B. subtilis Sfp PPTase activity. Q9F4F7. Biochemical Sfp PPTase activity, qHTS. Potency, µM, for the others: largest response in the series, negative = inhibition, actives largely listed as inhibitors. 310,000 compounds, 3.5% hits. AID 1490;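 note: the enzyme is Sfp with the accession as filed and its product quenches rhodamine fluorescence; 0% = enzyme reaction without inhibitor and -100% = no enzyme wells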
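Compounds were incubated with enzyme (final 15 nM) for 15 min at room temperature before substrate addition started the reaction. Fluorescence at 525 nm excitation, 598 nm emission was recorded immediately and after 30 minutes.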
The depositor's hits bear a star; ? = inconclusive; . = no result shown; [ ] = remark or other dose. Unless noted, calls come from the whole dose curve; as a rule, active = well fitted curve in the direction sought with a large enough effect; inconclusive = small, poorly fitted or top-dose-only effect, or another doubt; inactive = no such curve, though single readings can be large; an effect the other way counts as inactive or inconclusive. Unless noted, % is set by controls: 0 for no effect and ±100 for the full control effect; potency is the fitted concentration of half-maximal effect.

SMILES	PLK1 PBD block	RORgamma inh	Gal4-VP16 FLuc	ALDH1A1 inh	Sfp PPTase inh
CC1CCCC(C)N1C(=O)COC(=O)c1cc(Br)ccc1Cl (stereo not drawn)	5%	-16%	4%	20µM*	11%
Cc1sc2ccccc2[n+]1CC(=O)c1ccccc1	21µM*	0%[1.91 µM]	?	.	?
Cc1ccc(OCC(=O)NNC(=S)NC(=O)C2CCCCC2)c(C)c1	-2%	10µM*	-16%	.	30%
CCOC(=O)c1c(NC(=O)COC(=O)Cn2cnc3ccccc32)sc(C)c1C	-1%	10%	-13%	?	2%
Cc1cc(C)nc(N/N=C/C2=C(N3CCOCC3)C(=C\c3ccc(Cl)cc3)/CC2)n1	?	10µM*	?	16µM*	-29%
CC(C)(C)c1ccc(Cn2nc(CC(=O)O)c3ccccc3c2=O)cc1	-17%	36%	-3%	4%	1%
CCCOc1ccc2cc(-c3ccccn3)c(=O)oc2c1	-14%	7.1µM*	5µM*	?	11%
CC(=O)N1CCC(C(=O)N2c3ccccc3N=C(c3ccc(C(F)(F)F)cc3)C2C(=O)NC2CCCC2)CC1 (stereo not drawn)	3%	.	.	.	.
Cc1ccc(Cl)c(OCCCCN(C)Cc2ccccc2)c1	2%	-20%	-6%	0%	-12%
CC(CC(=O)c1ccccc1)=NCC(O)CN=C(C)CC(=O)c1ccccc1 (stereo not drawn)	1%	.	.	.	.
O=C(Cc1cccs1)Nc1ccc(S(=O)(=O)N2CCCC2)cc1	-14%	26%	-5%	13µM*	?
O=C(c1cc2ccccc2o1)N1CCOCC1	-4%	.	.	.	.
O=C(O)c1ccc(N/N=C/c2ccc(-c3ccccc3)cc2)cc1	27µM*	0%	-7%	3%	-13%
O=C1N/C(=N/N=C/c2ccco2)SC1Cc1ccccc1 (stereo not drawn)	-2%	1µM*	2.5µM*	5%	-15%
CC(C)[C@@H](CC(=O)N[C@@H]1CCCC[C@H]1C(=O)N[C@H](CC(=O)N[C@@H](CCC(=O)O)CC(=O)O)Cc1c[nH]c2ccccc12)NC(=O)C[C@H](Cc1ccccc1)NC(=O)[C@@H]1CCCC[C@H]1N	.	-1%	-12%	-13%	-7%
Cc1cccc(/C(N)=N/OC(=O)c2cccc3ccccc23)c1	.	1.1µM*	5.6µM*	.	-3%
COCCNc1ncnc2ccc(-c3ccc(C(=O)N(C)C)cc3)cc12	.	-2%	6%	?	31%
CC(C)(C)c1ccc(C(=O)N2CCC(C(=O)NCCC3=CCCCC3)CC2)cc1	-7%	38%	-3%	10µM*	-4%
O=C(O)c1ccc(S(=O)(=O)N[C@H](Cc2c[nH]c3ccccc23)C(=O)O)cc1	.	-19%	-10%	.	-9%
Cc1nn(C)c2nc(NNC(=O)Nc3cc(Cl)nc(Cl)c3)cc(C(C)C)c12	.	-18%	16µM*	4%	-30%
COC(=O)c1c(NC(=O)COC(=O)Cn2cnc3ccccc32)sc2c1CCCC2	5%	-10%	-17%	14µM*	-15%
CC1(C(=O)O)CCN1C(=O)COc1ccc(Cl)cc1 (stereo not drawn)	-3%	.	.	.	.
CC(C)(C)c1ccc(/C=N/NC(=S)Nc2cccnc2)cc1	.	0.18µM*	1.3µM*	-5%	2%
NC(=S)N/N=C/c1ccc2cccc(OCc3ccccc3)c2n1	-13%	7.1µM*	?	.	-11%
C=CCNc1nc(SC)nc2ccsc12	-1%	-22%	4%[0.365 µM]	12%	9%
SMILES	PLK1 PBD block	RORgamma inh	Gal4-VP16 FLuc	ALDH1A1 inh	Sfp PPTase inh
CC1C/C(=N/Nc2ccc([N+](=O)[O-])cc2[N+](=O)[O-])CC(C)(C)C1 (stereo not drawn)	-1%	6%	-1%	?	-10%
S=c1[nH]nc(COc2ccccc2)n1/N=C/c1ccncc1	-14%	10µM*	3%	-10%	11%
O=C(COC(=O)C1CCC(=O)N1)Nc1ccccc1Br (stereo not drawn)	21µM*	6%	-3%	3%	23%
Cc1cc2c(cc1C)-c1nnnn1C(N1CCC(Cc3ccccc3)CC1)C(=O)N2 (stereo not drawn)	2%	.	.	.	.
CC(C)Cc1nnc(NS(=O)(=O)Cc2ccccc2)s1	?	?	-7%	13µM*	-6%
CC(=NNC(=O)c1cc(C)nc2ccccc12)c1ccc(N2CCOCC2)cc1	-4%	.	.	.	.
CCOC(=O)C1(Cc2ccc(OC)cc2)CCN(C(=O)c2sc(C)nc2C)CC1	2%	?	0%	?	14%
COc1cccc(CN(C(=O)c2ccc([N+](=O)[O-])cc2)C2CCS(=O)(=O)C2)c1 (stereo not drawn)	12µM*	0%	3%	.	5%
C=CCN(C(C(=O)OC)C(C)C)S(=O)(=O)C=C (stereo not drawn)	.	-1%	19%	.	23%
Cc1cc(C)c2cc(CN(CCO)Cc3nnnn3Cc3ccccc3)c(=O)[nH]c2c1	-8%	-1%	3%	5µM*	-23%
CC(C)OC(=O)CN1C(=O)S/C(=C/c2ccc(N3CCCCC3)o2)C1=O	33%	?	13µM*	7.1µM*	8.9µM*
Cc1cccc(/C(N)=N/OC(=O)c2ccc(Cl)cc2Cl)c1	2%	2µM*	20µM*	9%	9%
COC(=O)[C@@]1(Cc2ccc(OC)cc2)[C@H]2c3cc(C(=O)N(C)C)n(Cc4ccc(C(F)(F)F)nc4)c3C[C@H]2CN1C(=O)c1ccccc1	.	?	-3%	-17%	17%
COCC(=O)N1CCC2(CCCN(c3ccccn3)C2)CC1	.	-13%	0%	?	-8%
Cc1ccc(NC(=O)C2C3C=CC4(O3)C2C(=O)N(CCCN2CCCCC2)C4C(=O)NC2CCCCC2)cc1C (stereo not drawn)	0%	-18%	-6%	.	3%
Cc1cc2nc3n(c2cc1C)CCCN3	-2%	1.6µM*	-10%	.	20%
Cc1ccc(-c2nnc3n2CCCCC3)cc1	-2%	-12%	16%	-10%	2%
COC(CNC(=O)c1cc(C)nn1-c1ccccc1)OC	24µM*	-5%	0%	?	23%
Cc1cc(N/N=C2\CC(C)CC(C)(C)C2)nc2ccccc12 (stereo not drawn)	0%	13µM*	-4%	?	2%
CCOc1ccc(-c2cncc3nccn23)cc1	-1%	.	.	.	.
CCC(=O)N(C)CCc1cc2c(c(OC)c1/C=N/NC(=O)c1ccccc1O)OCO2	0%	?	?	-2%	14%
C=CCn1c(SCC(=O)Nc2ccccc2C)nc2sc(C)c(C)c2c1=O	-10%	35µM*	20µM*	-6%	-14%
CCn1ncc(/C=N\NC(=O)c2csc3ccccc23)c1C	-3%	10µM*	?	10%	17%
N#Cc1ccc(OCC(=O)N2CCc3ccccc32)cc1	1%	.	.	.	.
